Source: PubChem BioAssay AID1159580 (chemical genetic matrix, 2015)
“And” between values parts separate entries of the source, which are not always exact repeats. Identical values can stand only once. Hit rate of the full screen: of about 5,500 compounds, about 2,000 (36%) were called active. Another 18% or so got no clear call; they are omitted. Rule as the data show it: active = normalized growth mostly below about 0.91 (no sharp cut-off); inconclusive = no clear call, values can overlap the other calls; inactive = mostly above about 0.92. The list shows a part of the results.

Experiment: chemical genetic growth profiling, strain panel (AID 1159580);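 also: tested at 20 µM; growth read once vehicle control cultures reached saturation at 30 °C; 1 = growth at the plate median or of vehicle wells; lower values mean less growth of the strain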
Details: growth OD
[1] = S. cerevisiae deletion strains, locus YAL013W, strain DEP1, hits give low values
[2] = S. cerevisiae deletion strains, locus YBR229C, strain ROT2, hits give low values
[3] = S. cerevisiae deletion strains, locus YDL101C, strain DUN1, hits give low values
[4] = S. cerevisiae deletion strains, locus YDR150W, strain NUM1, hits give low values
[5] = S. cerevisiae deletion strains, locus YEL061C, strain CIN8, hits give low values
[6] = S. cerevisiae deletion strains, locus YGR078C, strain PAC10, hits give low values
[7] = S. cerevisiae deletion strains, locus YHR030C, strain SLT2, hits give low values
[8] = S. cerevisiae deletion strains, locus YJR043C, strain POL32, hits give low values
[9] = S. cerevisiae deletion strains, locus YJR075W, strain HOC1, hits give low values
[10] = S. cerevisiae deletion strains, locus YLR039C, strain RIC1, hits give low values
[11] = S. cerevisiae deletion strains, locus YLR262C, strain YPT6, hits give low values
[12] = S. cerevisiae deletion strains, locus YMR263W, strain SAP30, hits give low values
[13] = S. cerevisiae deletion strains, locus YNL153C, strain GIM3, hits give low values
[14] = S. cerevisiae deletion strains, locus YNL322C, strain KRE1, hits give low values
[15] = S. cerevisiae deletion strains, locus YPL055C, strain LGE1, hits give low values
[16] = S. cerevisiae deletion strains, locus YPL241C, strain CIN2, hits give low values
[17] = S. cerevisiae strains, strain wild type, hits give low values

Measured: normalized growth

O/N=C(/CNC(c1ccccc1)(c1ccccc1)c1ccccc1)c1ccccc1
active: [7] 0.594
inactive: [1] 0.969 | [2] 0.977 | [3] 0.963 | [4] 0.9 | [5] 0.949 | [6] 0.987 | S. cerevisiae deletion strains, locus YHR087W, strain rtc3, hits give low values 1.01 | S. cerevisiae deletion strains, locus YJL187C, strain SWE1, hits give low values 0.97 | [8] 0.988 | [9] 1.02 | [10] 1.01 | S. cerevisiae deletion strains, locus YLR058C, strain SHM2 (second series), hits give low values 0.975 | S. cerevisiae deletion strains, locus YLR085C, strain ARP6, hits give low values 0.819 | [11] 1.02 | S. cerevisiae deletion strains, locus YML094W, strain GIM5, hits give low values 0.969 | S. cerevisiae deletion strains, locus YMR219W, strain ESC1, hits give low values 0.968 | [12] 0.999 | [13] 1.03 | S. cerevisiae deletion strains, locus YNL298W, strain CLA4 (second series), hits give low values 1 | [14] 0.985 | S. cerevisiae deletion strains, locus YNR030W, strain Alg12, hits give low values 0.976 | [15] 0.998 | [16] 0.964 | S. cerevisiae deletion strains, locus YPR135W, strain CTF4, hits give low values 0.758 | [17] 0.969

NCCCCNCCCN
inactive: [1] 1.01 and 0.954 | S. cerevisiae deletion strains, locus YAL040C, strain CLN3, hits give low values 0.977 | S. cerevisiae deletion strains, locus YBR021W, strain FUR4, hits give low values 1.11 | [2] 0.997 | S. cerevisiae deletion strains, locus YCL029C, strain bik1, hits give low values 0.95 | S. cerevisiae deletion strains, locus YCL061C, strain MRC1 (second series), hits give low values 0.982 | S. cerevisiae deletion strains, locus YDL035C, strain GPR1, hits give low values 1.02 | S. cerevisiae deletion strains, locus YDL074C, strain BRE1, hits give low values 0.98 | [3] 0.981 | S. cerevisiae deletion strains, locus YDL134C, strain PPH21, hits give low values 1.01 | S. cerevisiae deletion strains, locus YDL185W, strain tfp1, hits give low values 0.946 | S. cerevisiae deletion strains, locus YDL192W, strain arf1, hits give low values 0.983 | S. cerevisiae deletion strains, locus YDR101C, strain arx1, hits give low values 0.988 | [4] 0.978 and 1 | S. cerevisiae deletion strains, locus YDR162C, strain NBP2, hits give low values 0.998 | S. cerevisiae deletion strains, locus YDR318W, strain mcm21, hits give low values 0.987 | S. cerevisiae deletion strains, locus YDR363W, strain ESC2, hits give low values 0.971 | S. cerevisiae deletion strains, locus YDR388W, hits give low values 0.996 | S. cerevisiae deletion strains, locus YDR502C, strain sam2, hits give low values 1.01 | [5] 0.995 | S. cerevisiae deletion strains, locus YER002W, strain NOP16, hits give low values 0.991 | S. cerevisiae deletion strains, locus YER110C, hits give low values 0.979 | S. cerevisiae deletion strains, locus YER155C, strain BEM2, hits give low values 1.01 | S. cerevisiae deletion strains, locus YER167W, strain BCK2, hits give low values 1 | S. cerevisiae deletion strains, locus YGL078C, strain dbp3, hits give low values 0.981 | S. cerevisiae deletion strains, locus YGL086W, strain mad1, hits give low values 0.996 | S. cerevisiae deletion strains, locus YGL248W, strain PDE1, hits give low values 1 | [6] 0.972 | S. cerevisiae deletion strains, locus YGR135W, strain pre9, hits give low values 0.999 | S. cerevisiae deletion strains, locus YGR229C, strain SMI1, hits give low values 0.991 | S. cerevisiae deletion strains, locus YGR252W, strain gcn5, hits give low values 1.13 | [7] 0.985 and 0.976 | S. cerevisiae deletion strains, locus YHR079C, strain IRE1 (second series), hits give low values 0.981 | S. cerevisiae deletion strains, locus YHR079C, strain IRE1, hits give low values 0.985 | S. cerevisiae deletion strains, locus YHR094C, strain hxt1, hits give low values 0.972 | S. cerevisiae deletion strains, locus YHR129C, strain ARP1, hits give low values 0.989 | S. cerevisiae deletion strains, locus YHR200W, strain rpn10, hits give low values 0.992 | S. cerevisiae deletion strains, locus YIL066C, strain RNR3, hits give low values 0.99 | S. cerevisiae deletion strains, locus YIL073C, strain SPO22, hits give low values 0.722 | S. cerevisiae deletion strains, locus YIR030C, strain dcg1, hits give low values 0.99 | S. cerevisiae deletion strains, locus YJL095W, strain BCK1, hits give low values 0.977 and 1.02 | S. cerevisiae deletion strains, locus YJL134W, strain LCB3, hits give low values 0.995 | S. cerevisiae deletion strains, locus YJL168C, strain set2, hits give low values 0.991 | S. cerevisiae deletion strains, locus YJL187C, strain SWE1 (second series), hits give low values 0.964 | [8] 1 | S. cerevisiae deletion strains, locus YJR066W, strain TOR1, hits give low values 0.931 | [9] 0.995 and 1 | S. cerevisiae deletion strains, locus YKL009W, strain mrt4, hits give low values 0.991 | S. cerevisiae deletion strains, locus YKL068W, hits give low values 0.977 | S. cerevisiae deletion strains, locus YKL085W, strain MDH1 (second series), hits give low values 0.985 | S. cerevisiae deletion strains, locus YKL085W, strain MDH1, hits give low values 0.985 | S. cerevisiae deletion strains, locus YKL190W, strain CNB1, hits give low values 0.988 | S. cerevisiae deletion strains, locus YKR001C, strain vps1, hits give low values 0.971 | [10] 0.973 | S. cerevisiae deletion strains, locus YLR058C, strain SHM2, hits give low values 0.985 | S. cerevisiae deletion strains, locus YLR102C, strain apc9, hits give low values 0.991 | S. cerevisiae deletion strains, locus YLR113W, strain HOG1, hits give low values 1.05 | [11] 0.96 | S. cerevisiae deletion strains, locus YLR268W, strain sec22, hits give low values 0.928 | S. cerevisiae deletion strains, locus YLR330W, strain CHS5, hits give low values 0.991 | S. cerevisiae deletion strains, locus YLR342W, strain FKS1 (second series), hits give low values 1.04 | S. cerevisiae deletion strains, locus YLR371W, strain rom2, hits give low values 0.979 | S. cerevisiae deletion strains, locus YLR418C, strain cdc73, hits give low values 1.01 | S. cerevisiae deletion strains, locus YML016C, strain PPZ1, hits give low values 0.988 | S. cerevisiae deletion strains, locus YML124C, strain tub3, hits give low values 0.986 | S. cerevisiae deletion strains, locus YMR078C, strain ctf18, hits give low values 0.999 | S. cerevisiae deletion strains, locus YMR223W, strain ubp8, hits give low values 1.03 | [12] 0.978 and 0.977 | S. cerevisiae deletion strains, locus YMR307W, strain GAS1, hits give low values 1.12 and 0.988 | S. cerevisiae deletion strains, locus YNL067W, strain RPL9B, hits give low values 0.972 | S. cerevisiae deletion strains, locus YNL128W, strain TEP1, hits give low values 1.01 | [13] 0.971 and 1.03 | S. cerevisiae deletion strains, locus YNL175C, strain NOP13, hits give low values 1 | S. cerevisiae deletion strains, locus YNL183C, strain NPR1, hits give low values 0.959 | S. cerevisiae deletion strains, locus YNL197C, strain WHI3, hits give low values 0.988 | S. cerevisiae deletion strains, locus YNL224C, strain SQS1, hits give low values 0.98 | S. cerevisiae deletion strains, locus YNL233W, strain BNI4, hits give low values 0.98 | S. cerevisiae deletion strains, locus YNL250W, strain rad50, hits give low values 0.962 | S. cerevisiae deletion strains, locus YNL271C, strain bni1, hits give low values 0.977 | S. cerevisiae deletion strains, locus YNL298W, strain CLA4, hits give low values 0.981 | S. cerevisiae deletion strains, locus YNL307C, strain MCK1, hits give low values 0.975 | [14] 0.988 and 0.982 | S. cerevisiae deletion strains, locus YNR052C, strain pop2, hits give low values 0.995 | S. cerevisiae deletion strains, locus YOL006C, strain TOP1, hits give low values 0.776 | S. cerevisiae deletion strains, locus YOL012C, strain htz1 0.74 | S. cerevisiae deletion strains, locus YOL147C, strain pex11, hits give low values 0.982 | S. cerevisiae deletion strains, locus YOR061W, strain CKA2, hits give low values 0.996 | S. cerevisiae deletion strains, locus YOR069W, strain VPS5, hits give low values 0.996 | S. cerevisiae deletion strains, locus YOR083W, strain WHI5 (second series), hits give low values 0.915 | S. cerevisiae deletion strains, locus YOR136W, strain idh2, hits give low values 0.996 | S. cerevisiae deletion strains, locus YOR144C, strain elg1, hits give low values 0.996 | S. cerevisiae deletion strains, locus YOR184W, strain ser1, hits give low values 0.953 | S. cerevisiae deletion strains, locus YOR231W, strain MKK1, hits give low values 0.989 | S. cerevisiae deletion strains, locus YOR316C, strain cot1, hits give low values 0.979 | [15] 1.03 | [16] 0.997 | S. cerevisiae deletion strains, locus YPL256C, strain CLN2, hits give low values 0.974 | S. cerevisiae deletion strains, locus YPR119W, strain clb2, hits give low values 0.979 | S. cerevisiae deletion strains, locus YPR141C, strain kar3, hits give low values 0.991 | S. cerevisiae deletion strains, locus YPR163C, strain tif3, hits give low values 0.984 | S. cerevisiae deletion strains, locus YPR167C, strain met16, hits give low values 0.982 | S. cerevisiae deletion strains, strain wtn01, hits give low values 0.993 | [17] 1.01
